Measured values from PubChem BioAssay (NCATS).
Results filed as inconclusive are left out. Some of the results follow. Active and inactive are the calls of the source. Unless noted, the call rests on the fitted dose curve; in most records, active means well fitted curve in the direction sought with a large enough effect; inconclusive means small, poorly fitted or top-dose-only effect, or another doubt; inactive means no such curve, though single readings can be large; an effect the other way counts as inactive or inconclusive.

How the values were obtained:
[1] = qHTS Assay for Inhibitors of Fructose-1,6-bisphosphate Aldolase from Giardia Lamblia: Coupling assay counterscreen confirmation (AID 2795); further: on the % scale 0 is the no-effect control and ±100 the full control effect; nearly all actives have a fitted effect of over 55% in size
Summary of the method: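 Primary-screen hits were tested against the coupling system alone (GAPDH-based, glyceraldehyde-3-phosphate), without aldolase. Compounds at up to 57.5 uM final were preincubated 10 min at RT with coupling enzymes, then substrate/detection mix (AmpLite Red) was added for 20 min at RT; fluorescence read at 525/598 nm.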

[2] = biological target: Lysosomal acid glucosylceramidase (Homo sapiens) (UniProt P04062); assay: Glucocerebrosidase-p2 (AID 348; in the data active means potency below about 10 µM; further: potency means the concentration at half of the fitted maximal effect); settings: purified GBA, blue fluorogenic substrate, 40 min
Summary of the method: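 Compounds titrated from 0.6 nM upwards against 0.2 nM enzyme in pH 5.9 citric acid/KH2PO4, taurocholate, tween-20; blue fluorogenic substrate 80 uM, 40 min room temperature, stopped and read Ex 365/Em 440 for AC50.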

[3] = AP1 Signaling Pathway (AID 357; active means well fitted curve in either direction with a large enough effect, not every such curve was filed as active; further: on the % scale 0 is the no-effect control and ±100 the full control effect); settings: ME-180 AP-1-bla reporter, EGF-induced, beta-lactamase ratio, 5 h; at 7.69 µM (top of the series) unless noted
Summary of the method: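 ME-180 cells with beta-lactamase reporter under AP-1 response element, stimulated with EC50 EGF; compounds tested in titration series, 5 h at 37 °C. CCF4 substrate added 2.5 h at room temperature; 460/530 nm emission ratio gave %activity and AC50.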

[4] = biological target: Cytochrome P450 1A2 (Homo sapiens) (UniProt P05177); assay: p450-cyp1a2 (AID 410; calls by dose curve; further: potency means the concentration at half of the fitted maximal effect)
Summary of the method: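 20nM CYP1A2 with 100uM Luciferin-ME (at Km) in 100mM KPO4; compound preincubated 10 min, NADPH regeneration added, 60 min at room temperature. Luciferin quantified by luminescence after detection reagent; normalized to 57 uM furafylline.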

[5] = NFAT Signaling Pathway (AID 444; active means well fitted curve in either direction with a large enough effect, not every such curve was filed as active;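 further: carbachol stimulus at about its EC50 of 1 µM final; on the % scale 0 is the no-effect control and ±100 the full control effect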); settings: Jurkat NFAT-bla M1, carbachol, beta-lactamase ratio, 5 h; at 7.69 µM (top of the series) unless noted
Summary of the method: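 Jurkat cells with NFAT-driven β-lactamase reporter and co-expressed M1 receptor, stimulated with carbachol (final 1 uM, ~EC50), compound titration, 5 h at 37 °C. CCF4 loaded 1 h at RT; 460/530 nm ratio gave %activity and AC50.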

[6] = Stat Signaling Pathway (AID 446; active means well fitted curve in either direction with a large enough effect, not every such curve was filed as active;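 further: ME-180 cervical cancer cells given 40 pM IL-6 alongside compound; SIE-controlled beta-lactamase reporter measured as 460/530 nm FRET emission ratio; on the % scale 0 is the no-effect control and ±100 the full control effect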); settings: ME-180 SIE beta-lactamase reporter, IL-6 stimulated, 5 h; at 7.69 µM (top of the series) unless noted
Summary of the method: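 ME-180 SIE-bla cells; overnight plating; cpd + IL-6 40 pM, 5 h, 37 C; LiveBLAzer 2.5 h RT; 460/530 nm emission ratio. Normalized to 300 pM IL-6 and 125 nM JAK inhibitor controls.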

[7] = biological target: Glucocorticoid receptor (Homo sapiens) (UniProt P04150); assay: GR-GFP Redistribution (AID 450;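 active means compounds whose dose series gives a full or clear partial fitted curve of increased nuclear translocation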; further: potency means the concentration at half of the fitted maximal effect); settings: U2OS GR-GFP nuclear translocation, laser cytometry, 2 h
[8] = biological target: Glucocorticoid receptor (Homo sapiens) (UniProt P04150); assay: GR-EFC Redistribution (AID 451; calls by dose curve; further: potency means the concentration at half of the fitted maximal effect); settings: CHO-K1 GR-EFC translocation, beta-gal luminescence, 2 h
Summary of the method: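 CHO-K1 cells expressing nuclear EA and GR-ED fragments of b-gal; compounds titrated up to 46 uM final, 2 h at 37 C. GR nuclear translocation read as complemented b-gal luminescence after 1 h RT detection.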

[9] = biological target: Mitogen-activated protein kinase 10 (Mus musculus) (UniProt Q61831); assay: JNK3 AlphaScreen Assay (AID 530; active means well fitted curve in either direction with a large enough effect, not every such curve was filed as active;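 further: kinase came from lysate of stimulated human HepG2 cells; signal reports phosphorylation of biotinylated GST-cJun 1-79 at Ser73 with 10 µM ATP; on the % scale 0 is the no-effect control and ±100 the full control effect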)
Summary of the method: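 Pre-activated (IL-1β/TNFα) JNK3 in HepG2 lysates phosphorylates biotin-GST-cJun(1-79), 10 uM ATP; anti-phospho-cJun(Ser73) AlphaScreen read at room temperature, pH 7.6 Tris buffer. Compounds pre-incubated 15 min as titrations.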

[10] = biological target: 3',5'-cyclic-AMP phosphodiesterase 4B (Homo sapiens) (UniProt Q07343); assay: qHTS Assay for Inhibitors of PDE-IV (AID 607; active means well fitted activation curve with a large enough effect in the main read-out, with a control signal flat, not every such curve was filed as active; further: % of control where 0% means no effect)
Summary of the method: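 ACTOne HEK293 cells carry a modified cAMP-gated CNG channel and express endogenous PDE4; plated 1000 cells/well, compounds up to 22.9 uM final. Membrane-potential dye fluorescence (ex 535/em 590) was read; parental cells received 10 uM forskolin + 100 uM RO 20-1724.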

[11] = biological target: Cytochrome P450 3A4 (Homo sapiens) (UniProt P08684); assay: qHTS Assay for Activators of Cytochrome P450 3A4 (AID 885); further: nearly all actives have a fitted effect of over 65% in size
Summary of the method: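 20nM CYP3A4 + 25uM Luciferin-PPXE (=KM), 200mM KPO4; cpd 10 min RT; NADPH regen, 60 min RT; stop w/ detection buffer, 20 min; luminescence. Normalized to 57 uM ketoconazole.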

[12] = Confirmation and Secondary Assay for Modulators of Hemoglobin Beta Chain Splicing at IVS2 654 locus (AID 910);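 further: HeLa cells stably carrying EGFP split by mutant beta-globin IVS2-654 intron; % of control where 0% means no effect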
Summary of the method: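 HeLa cells stably expressing EGFP interrupted by β-globin IVS2-654 intron, seeded overnight in Opti-MEM/2% FCS, then treated 2 days at 37 °C. Restored splicing read as total peak GFP intensity per well by laser scanning cytometry (488 nm excitation, 500–520 nm emission); 500 nM antisense PNA as control.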

[13] = Confirmation and Secondary Assay for Modulators of Hemoglobin Beta Chain Splicing at IVS2 705 locus (AID 930);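 further: HeLa cells stably expressing the EGFP-705 splicing reporter; GFP fluorescence per well restored by corrected splicing of the IVS2-705 intron in EGFP; % of control where 0% means no effect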
Summary of the method: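 HeLa IVS2-705 EGFP reporter cells, 500/well, compound 2 d at 37C; correct splicing yields fluorescent EGFP. Control: 500 nM antisense PNA. Read-out: total peak GFP intensity.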

[14] = biological target: Ubiquitin carboxyl-terminal hydrolase 1 (Homo sapiens) (UniProt O94782); assay: Inhibitors of USP1/UAF1: Pilot qHTS (AID 504865);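 further: rhodamine fluorescence freed from ubiquitin-rhodamine substrate followed over time; top concentration of the series differs between compounds; on the % scale 0 is the no-effect control and ±100 the full control effect; nearly all actives have a fitted effect of over 35% in size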
Summary of the method: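 Kinetic fluorescence assay: 1nM USP1/UAF1, 15 min compound preincubation, then 150nM Ub-Rho; 480/540 nm.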

Glucocorticoid receptor (Homo sapiens), sequence (P04150 whole entry, looked up, the tested form may be a part): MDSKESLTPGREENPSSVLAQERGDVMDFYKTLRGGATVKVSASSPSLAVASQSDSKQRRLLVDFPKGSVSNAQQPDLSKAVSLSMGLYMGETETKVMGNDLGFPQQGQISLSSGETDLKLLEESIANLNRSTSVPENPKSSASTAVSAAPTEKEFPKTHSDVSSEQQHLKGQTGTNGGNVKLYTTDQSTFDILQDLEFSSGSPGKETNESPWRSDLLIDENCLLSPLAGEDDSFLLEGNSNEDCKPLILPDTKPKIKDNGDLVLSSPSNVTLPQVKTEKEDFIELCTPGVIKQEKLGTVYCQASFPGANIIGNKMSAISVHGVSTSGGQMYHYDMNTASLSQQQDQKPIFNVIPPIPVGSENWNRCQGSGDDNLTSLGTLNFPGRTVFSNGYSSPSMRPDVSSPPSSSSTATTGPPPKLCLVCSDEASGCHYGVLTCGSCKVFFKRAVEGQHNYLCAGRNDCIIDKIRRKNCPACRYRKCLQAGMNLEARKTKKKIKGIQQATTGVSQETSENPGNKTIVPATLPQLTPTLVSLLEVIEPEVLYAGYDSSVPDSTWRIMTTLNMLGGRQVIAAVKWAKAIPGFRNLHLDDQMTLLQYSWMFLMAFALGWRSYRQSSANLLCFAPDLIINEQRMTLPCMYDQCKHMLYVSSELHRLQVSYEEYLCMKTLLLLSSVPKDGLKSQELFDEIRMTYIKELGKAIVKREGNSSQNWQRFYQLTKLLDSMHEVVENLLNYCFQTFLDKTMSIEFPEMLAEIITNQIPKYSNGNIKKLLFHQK
Lysosomal acid glucosylceramidase (Homo sapiens), sequence (P04062 whole entry, looked up): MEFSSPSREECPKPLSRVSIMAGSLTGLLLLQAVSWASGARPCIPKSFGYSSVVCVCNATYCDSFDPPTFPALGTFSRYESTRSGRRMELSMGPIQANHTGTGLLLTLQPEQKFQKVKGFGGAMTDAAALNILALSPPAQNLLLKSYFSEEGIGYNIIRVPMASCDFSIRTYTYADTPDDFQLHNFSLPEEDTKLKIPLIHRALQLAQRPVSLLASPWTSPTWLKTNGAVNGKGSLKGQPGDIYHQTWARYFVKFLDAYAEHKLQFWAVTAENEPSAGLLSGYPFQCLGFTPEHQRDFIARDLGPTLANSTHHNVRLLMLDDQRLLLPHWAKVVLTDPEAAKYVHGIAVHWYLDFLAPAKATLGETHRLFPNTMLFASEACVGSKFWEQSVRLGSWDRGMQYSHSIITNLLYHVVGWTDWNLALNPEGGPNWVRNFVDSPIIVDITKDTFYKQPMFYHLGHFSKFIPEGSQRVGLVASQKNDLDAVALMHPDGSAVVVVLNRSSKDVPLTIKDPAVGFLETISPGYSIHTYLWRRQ
Cytochrome P450 1A2 (Homo sapiens), sequence (P05177 whole entry, looked up): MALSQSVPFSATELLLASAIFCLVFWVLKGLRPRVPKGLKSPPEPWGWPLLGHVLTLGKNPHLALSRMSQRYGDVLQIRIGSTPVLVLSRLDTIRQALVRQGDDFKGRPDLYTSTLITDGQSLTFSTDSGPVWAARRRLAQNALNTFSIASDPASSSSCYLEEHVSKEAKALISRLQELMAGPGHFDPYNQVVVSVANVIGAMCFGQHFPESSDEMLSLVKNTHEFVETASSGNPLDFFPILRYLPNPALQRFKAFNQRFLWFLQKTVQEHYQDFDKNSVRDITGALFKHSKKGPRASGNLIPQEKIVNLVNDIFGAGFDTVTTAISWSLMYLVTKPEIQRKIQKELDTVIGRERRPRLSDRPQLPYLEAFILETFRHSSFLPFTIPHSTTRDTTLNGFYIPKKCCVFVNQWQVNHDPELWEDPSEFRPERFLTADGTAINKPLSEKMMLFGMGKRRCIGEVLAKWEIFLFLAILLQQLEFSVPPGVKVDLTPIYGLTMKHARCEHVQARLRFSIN
3',5'-cyclic-AMP phosphodiesterase 4B (Homo sapiens), sequence (Q07343 whole entry, looked up): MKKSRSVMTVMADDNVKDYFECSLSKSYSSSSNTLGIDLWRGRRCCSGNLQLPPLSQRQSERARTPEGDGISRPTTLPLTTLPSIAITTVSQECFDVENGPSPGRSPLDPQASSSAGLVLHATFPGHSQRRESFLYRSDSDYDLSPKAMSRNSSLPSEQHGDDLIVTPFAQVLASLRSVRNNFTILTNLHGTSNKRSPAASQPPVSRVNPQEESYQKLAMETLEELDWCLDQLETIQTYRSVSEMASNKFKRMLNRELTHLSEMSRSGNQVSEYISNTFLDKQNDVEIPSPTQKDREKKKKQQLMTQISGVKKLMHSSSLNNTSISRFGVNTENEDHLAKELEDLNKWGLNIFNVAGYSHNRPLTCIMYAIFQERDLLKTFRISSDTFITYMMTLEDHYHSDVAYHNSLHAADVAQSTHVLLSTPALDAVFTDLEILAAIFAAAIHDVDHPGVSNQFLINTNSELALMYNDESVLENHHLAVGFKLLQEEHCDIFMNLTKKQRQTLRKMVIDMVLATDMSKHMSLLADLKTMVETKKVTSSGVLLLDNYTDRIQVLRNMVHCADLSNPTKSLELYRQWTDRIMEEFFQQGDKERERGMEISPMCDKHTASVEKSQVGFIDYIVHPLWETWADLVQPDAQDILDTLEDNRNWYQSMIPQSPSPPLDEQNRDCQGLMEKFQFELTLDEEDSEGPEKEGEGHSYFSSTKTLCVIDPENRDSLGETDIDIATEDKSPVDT
Ubiquitin carboxyl-terminal hydrolase 1 (Homo sapiens), sequence (O94782 whole entry, looked up): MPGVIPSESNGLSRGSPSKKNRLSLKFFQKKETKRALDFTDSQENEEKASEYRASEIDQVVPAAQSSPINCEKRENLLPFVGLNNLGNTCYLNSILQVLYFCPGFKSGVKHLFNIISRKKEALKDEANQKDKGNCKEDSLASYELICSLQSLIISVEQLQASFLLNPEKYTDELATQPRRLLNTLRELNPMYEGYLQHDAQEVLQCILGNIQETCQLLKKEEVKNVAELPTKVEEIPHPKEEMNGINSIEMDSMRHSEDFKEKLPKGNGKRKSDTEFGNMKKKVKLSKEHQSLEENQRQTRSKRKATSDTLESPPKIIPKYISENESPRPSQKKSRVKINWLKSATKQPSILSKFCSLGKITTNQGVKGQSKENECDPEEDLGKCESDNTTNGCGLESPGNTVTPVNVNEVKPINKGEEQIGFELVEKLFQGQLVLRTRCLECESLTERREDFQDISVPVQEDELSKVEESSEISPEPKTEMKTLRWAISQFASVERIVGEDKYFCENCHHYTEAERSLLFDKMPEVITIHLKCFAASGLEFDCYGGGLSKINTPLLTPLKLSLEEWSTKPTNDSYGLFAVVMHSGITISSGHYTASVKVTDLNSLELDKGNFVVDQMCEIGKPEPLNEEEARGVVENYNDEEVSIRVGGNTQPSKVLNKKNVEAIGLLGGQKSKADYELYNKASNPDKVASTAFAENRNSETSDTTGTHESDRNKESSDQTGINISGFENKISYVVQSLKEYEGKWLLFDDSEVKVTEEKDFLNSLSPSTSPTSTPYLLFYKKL
Cytochrome P450 3A4 (Homo sapiens), sequence (P08684 whole entry, looked up): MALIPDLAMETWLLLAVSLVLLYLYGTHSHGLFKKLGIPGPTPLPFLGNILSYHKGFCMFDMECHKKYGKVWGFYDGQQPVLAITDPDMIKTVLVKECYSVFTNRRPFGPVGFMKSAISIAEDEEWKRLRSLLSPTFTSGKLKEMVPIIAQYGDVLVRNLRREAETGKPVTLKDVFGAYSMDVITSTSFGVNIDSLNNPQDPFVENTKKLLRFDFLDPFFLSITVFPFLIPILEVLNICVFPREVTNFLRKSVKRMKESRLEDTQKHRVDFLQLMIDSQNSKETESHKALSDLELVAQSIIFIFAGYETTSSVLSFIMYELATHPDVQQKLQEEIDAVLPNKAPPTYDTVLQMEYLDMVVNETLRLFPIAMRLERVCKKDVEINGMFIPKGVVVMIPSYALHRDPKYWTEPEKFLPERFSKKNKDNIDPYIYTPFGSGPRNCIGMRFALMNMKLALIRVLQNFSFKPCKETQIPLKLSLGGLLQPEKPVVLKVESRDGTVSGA

O=C(O)Cn1c(Cc2ccccc2)nc2ccccc21
inactive: outcome [1]

COC(=O)CC1=NN(c2nc(C)cc(C)n2)C(=O)C1
inactive: outcome [1]

CN(C)c1ccc(-c2cc(NCc3ccccc3)ncn2)cc1
active: Potency [4] 1 µM
inactive: Potency [2] > 11.4 µM | activity change, negative = inhibition [3] -19.2% | activity change, negative = inhibition [5] 12.6% | activity, negative = inhibition [6] -7.24% | Potency [7] > 46 µM | Potency [8] > 46 µM | Potency [9] | Potency [10] | Potency [11] | outcome [12] | outcome [13] | Potency [14]
